High-throughput results (PubChem)
Only some compounds are listed: those with a hit (about 1.4% of all), similar ones and a draw of the others.
MsrA inhibitor: bovine MsrA enzyme inhibitors, primary screen, biochemical, absorbance, HTS. Methionine sulfoxide reductase A (Bos taurus). purified bovine MsrA, absorbance read-out. inhibition, % at 15.5 µM. hit rate 0.75% among 360,000. AID 651718, 2012; in the data active means inhibition above about 4.5%
pCIP destab: p/CIP-EGFP fusion destabilizers, primary screen, fluorescence, F442A cells; hit rate 0.01% among 290,000; Q05BA5; decrease of EGFP signal, % at 10 µM; 16 h; AID 1984, 2009;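 active means EGFP signal decrease of at least 30% at 10 µM or well 3 SD below plate mean, unless failing retest; inactive means the rest, including hits failing retest or dose response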
MsrA act: bovine MsrA enzyme activators, primary screen, biochemical, absorbance, HTS; Methionine sulfoxide reductase A (Bos taurus); purified bovine MsrA, absorbance read-out; activation, % at 10.6 µM; hit rate 0.3% among 360,000; AID 602163, 2012; in the data active means activation above about 7.5%
14-3-3 Bad inh: inhibitors of 14-3-3 zeta/Bad binding, primary screen, biochemical, TR-FRET, bovine 14-3-3 zeta; 14-3-3 protein zeta/delta (Bos taurus), P63103; TR-FRET 14-3-3zeta/Dy647-pBad peptide displacement, 1 h; inhibition, % at 21.7 µM; hit rate 0.71% among 220,000;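 active means inhibition above about 70%, limit read from the data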
Target sequence (P63103 whole entry, looked up): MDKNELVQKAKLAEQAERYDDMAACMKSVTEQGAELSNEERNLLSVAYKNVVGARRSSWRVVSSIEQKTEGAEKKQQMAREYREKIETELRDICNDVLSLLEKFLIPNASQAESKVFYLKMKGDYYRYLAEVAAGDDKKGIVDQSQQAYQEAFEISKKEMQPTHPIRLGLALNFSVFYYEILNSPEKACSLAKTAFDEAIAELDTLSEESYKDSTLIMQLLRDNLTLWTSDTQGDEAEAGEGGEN
Of the large screens only hits and unclear results are named; the others gave an inactive call; [ ] = another dose, or the depositor's remark.

C1CCN=C(Nc2nn[nH]n2)CC1	14-3-3 Bad inh 71
CCOc1ccc(-c2nnc(-c3cccs3)o2)cc1	none
COC(=O)C1=C(C)N(Cc2cccc(C(F)(F)F)c2)C(=NCc2cc(OC)c(OC)c(OC)c2)NC1c1ccc(F)cc1 (stereo not drawn)	none (no result: pCIP destab, MsrA act, 14-3-3 Bad inh)
O=C(/C=C/c1ccc2c(c1)OCO2)N1CCN(c2n[nH]c(=O)[nH]c2=O)CC1	MsrA inhibitor 4.6
CCOCCCNC(=O)C(NC(=O)c1ccc(NC(C)=O)cc1)c1ccccc1 (stereo not drawn)	14-3-3 Bad inh 73
Cc1ccc(/C=N/N=C2\SCC(=O)N2CC2CC2)cc1	none
CCOC(=O)C1C(=O)C=C(C)C(C(=O)OCC)C1c1cccc([N+](=O)[O-])c1 (stereo not drawn)	MsrA inhibitor 4.6 (no result: 14-3-3 Bad inh)
COc1ccc(-c2ccc(NC(=O)c3ccco3)cc2)nn1	none (no result: pCIP destab, 14-3-3 Bad inh)
O=C(Nc1nc(=S)ss1)c1ccc(Cl)cc1Cl	14-3-3 Bad inh 80
CCOC(=O)C(C)N1N=C(/C=C/c2ccc(OC)cc2)CCC1=O (stereo not drawn)	MsrA inhibitor 6.1
COCCCNC(=O)CN1C(=O)/C(=C/c2ccccc2)Sc2ccccc21	none
Nc1ccc2c(c1)C(=O)c1ccccc1-2	none (no result: pCIP destab, 14-3-3 Bad inh)
COc1cccc(-c2cc(CNC(=O)[C@H]3O[C@@H](n4cnc(C(N)=O)n4)[C@H](O)[C@@H]3O)no2)c1	none (no result: pCIP destab, MsrA act, 14-3-3 Bad inh)
COc1nc(N/N=C/c2ccc(-c3cccc([N+](=O)[O-])c3)o2)nc(N2CCOCC2)n1	14-3-3 Bad inh 74[fluorescence artefact?] (no result: MsrA inhibitor, MsrA act)
O=C(c1cccc(Cl)c1)N1CCN(Cc2ccccc2F)CC1	14-3-3 Bad inh 84
CCOC(=O)CN1N=C(/C=C/c2ccc(OC)cc2)CCC1=O	MsrA inhibitor 6.1
CCNC(=O)O/N=C(\C)c1sc(-c2ccc(Cl)cc2)nc1C	MsrA inhibitor 4.6
CSCC[C@@H](C(=O)O)N1Cc2ccccc2C1=O	14-3-3 Bad inh 81
CCc1nnc(NC(=O)CCS(=O)(=O)c2ccc(C)cc2)s1	none (no result: pCIP destab, 14-3-3 Bad inh)
Oc1ccc(N=Cc2ccc(O)c(O)c2)cc1	14-3-3 Bad inh 86[fluorescence artefact?] (no result: MsrA inhibitor)
COc1ccc2oc(C(=O)NCC(c3ccco3)N(C)C)c(C)c2c1 (stereo not drawn)	none (no result: pCIP destab, 14-3-3 Bad inh)
CCC1SC2=NC(C)=C(C(=O)OC)C(c3ccc(C(=O)OC)cc3)N2C1=O (stereo not drawn)	none
C/C(NCc1cccnc1)=C(\C#N)C(=O)NCc1ccccc1	14-3-3 Bad inh 71
Cc1ccc(N=Nc2ccc(O)c(/C=N\NC(=O)c3ccc(N)cc3)c2)cc1C	14-3-3 Bad inh 85[fluorescence artefact?]
COc1ccc(N2CCN(C(=O)Cn3nnc(-c4ccc(N(C)C)cc4)n3)CC2)cc1	14-3-3 Bad inh 77
O=C(O)[C@@H](c1ccccc1)N1Cc2ccccc2C1=O	14-3-3 Bad inh 92
O=C(Nc1ccccc1)c1cc2ccccc2c(=O)s1	none
O=C(Cc1ccc([N+](=O)[O-])cc1)N1N=C(C2CC2)CC1(O)C(F)(F)F (stereo not drawn)	14-3-3 Bad inh 91
Cc1noc(C)c1COc1ccc(C(=O)Nc2cccnc2)cc1	14-3-3 Bad inh 79
Nc1nc(=S)c2ncn(C3CCCCC3)c2[nH]1	MsrA inhibitor 4.6 (no result: pCIP destab, 14-3-3 Bad inh)
C=CCc1ccc(OCCOCCOc2cccc3ccc(C)nc23)c(OC)c1	14-3-3 Bad inh 74
Cc1ccc(NC(=S)NCCCN2CCOCC2)cc1C	none
C[C@H](c1ccccc1)N1C[C@@H](COCc2ccccc2)Oc2cccc(Oc3ccc(C(C)(C)C)cc3)c2S1(=O)=O	none (no result: pCIP destab, MsrA act, 14-3-3 Bad inh)
Cc1cccc(N(C(=O)c2snc(C(N)=O)c2N)C(C(=O)NC2CCCC2)c2ccco2)c1 (stereo not drawn)	none (no result: 14-3-3 Bad inh)
Nc1nc2c(ncn2[C@@H]2O[C@H](C(=O)NCCCc3ccccc3)[C@@H](O)[C@H]2O)c(=O)[nH]1	none (no result: pCIP destab, MsrA act, 14-3-3 Bad inh)
C#CCOCCOCCOCCNc1nc(N2CCN(C(=O)[C@H](C)n3cc(CCCN=C(N)N)nn3)CC2)nc(N2CCN(C(=O)[C@H](CCCCN)n3cc(CCCC)nn3)CC2)n1	14-3-3 Bad inh 89 (no result: MsrA inhibitor, MsrA act)
Cc1c(N2C(=O)CS/C2=N\N=C\c2ccc(Cl)cc2)c(=O)n(-c2ccccc2)n1C	none
CCN(c1ccccc1)S(=O)(=O)c1c[nH]c2ccc([N+](=O)[O-])cc12	none (no result: 14-3-3 Bad inh)
COC1=C(c2ccccc2)C(=O)c2ccccc2C1=O	none
CN1C[C@@H]2[C@@H]3C(=O)N(C)C(=O)[C@@H]3[C@](Cc3ccccc3)(C1=O)N2C(=O)c1ccc(Cl)cc1	none (no result: pCIP destab, 14-3-3 Bad inh)
CCOC(=O)c1nnn(-c2nonc2N)c1CSc1ccccn1	MsrA act 8.0
C=CC(=O)NC1CCCCN(CCC)C1=O (stereo not drawn)	none (no result: pCIP destab, MsrA act, 14-3-3 Bad inh)
COc1ccc(N2CCN(C(C)C(=O)N3CCCC3)CC2)cc1 (stereo not drawn)	14-3-3 Bad inh 79
C=CCn1c(SCC(=O)c2[nH]c(C)c(C(=O)OC)c2C)nc2scc(-c3ccc(OC)c(OC)c3)c2c1=O	14-3-3 Bad inh 96
Cc1ccc(NC(=O)CC2C(=O)NCCN2C(=S)Nc2ccccc2)c(C)c1 (stereo not drawn)	14-3-3 Bad inh 75
O=C(NCc1ccc(Cl)c(Cl)c1)c1cc(C2CCCCN2C(=O)OCCF)on1 (stereo not drawn)	none (no result: pCIP destab, 14-3-3 Bad inh)
